# Data: the supplement of paper PMC8728848
# The sample as a whole holds a higher share of the strongest signals than the screen did.
# B1: FimD (Bordetella pertussis) (protein)
# chain: MPARVISFCGAALAVWAGLAVQPAMAVDPPVDCGRALGLHFWSSASLISDQTPDGTLIGKPVVGRSLLSKSCKVPDDIKEDLSDNHDGEPVDIVLELGSNYKIRPQSYGHPGIVVDLPFGSTEETGIAIYIDFGSSPMQKVGERQWLYPQKGEVLFDVLTINGDNAEVRYQAIKVGPLKRPRKLVLSQFPNLFTYKWVFMRGTSQERVLAQGTIDTDVATSTIDLKTCRYTSQTVSLPIIQRSALTGVGTTLGMTDFQMPFWCYGWPKVSVYMSATKTQTGVDGVALPATGQAAGMASGVGVQLINGKTQQPVKLGLQGKIALPEAQQTESATFSLPMKAQYYQTSTSTSAGKLSVTYAVTLNYD
# How the values were obtained:
# Experiment in all cases: glycan array binding signal (z-score within array); higher = stronger binding
# Conditions in all cases: glycan notation: IUPAC condensed, linker removed
# [1] = target: Fuc(a1-2)Gal(b1-3)GlcNAc(b1-3)GalNAc
# In short: (§1)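 Glycan array data were curated from 3228 arrays in the Consortium for Functional Glycomics database and kept only where the protein sequence was available. Glycan names were converted to IUPAC-condensed notation, and columns mapping to the same glycan were averaged. The binding signal is a within-array Z-score, averaged across arrays of the same protein sequence at different concentrations or buffers and across linkers. Negative Z-scores can be read as non-binding.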
# [2] = target: Fuc(a1-2)Gal(b1-4)GlcNAc6S
# In short: as §1
# [3] = target: Fuc(a1-2)Gal(b1-4)[Fuc(a1-3)]GlcNAc(b1-2)[Fuc(a1-2)Gal(b1-4)[Fuc(a1-3)]GlcNAc(b1-4)]Man(a1-3)[Fuc(a1-2)Gal(b1-4)[Fuc(a1-3)]GlcNAc(b1-2)Man(a1-6)]Man(b1-4)GlcNAc(b1-4)GlcNAc
# In short: as §1
# [4] = target: Fuc(a1-2)Gal(b1-4)[Fuc(a1-3)]GlcNAc(b1-3)[Neu5Ac(a2-6)Gal(b1-4)GlcNAc(b1-6)]Gal(b1-4)Glc
# In short: as §1
# Fuc(a1-2)Gal6S(b1-4)Glc = target: Fuc(a1-2)Gal6S(b1-4)Glc
# In short: as §1
# [5] = target: Fuc(a1-2)[Gal(a1-3)]Gal(b1-3)GlcNAc
# In short: as §1
# [6] = target: Fuc(a1-2)[GalNAc(a1-3)]Gal(b1-3)GalNAc(b1-3)Gal(a1-4)Gal(b1-4)Glc
# In short: as §1
# [7] = target: Fuc(a1-2)[GalNAc(a1-3)]Gal(b1-4)GlcNAc(b1-2)Man(a1-3)[Fuc(a1-2)[GalNAc(a1-3)]Gal(b1-4)GlcNAc(b1-2)Man(a1-6)]Man(b1-4)GlcNAc(b1-4)[Fuc(a1-6)]GlcNAc
# In short: as §1
# [8] = target: Fuc(a1-2)[GalNAc(a1-3)]Gal(b1-4)GlcNAc(b1-3)Gal(b1-4)GlcNAc(b1-3)Gal(b1-4)GlcNAc
# In short: as §1
# [9] = target: Fuc(a1-2)[GalNAc(a1-3)]Gal(b1-4)[Fuc(a1-3)]GlcNAc(b1-3)GalNAc
# In short: as §1
# Fuc(a1-4)GlcNAc = target: Fuc(a1-4)GlcNAc
# In short: as §1
# [10] = target: Gal(a1-3)Gal(b1-4)GlcNAc(b1-2)Man(a1-3)[Gal(a1-3)Gal(b1-4)GlcNAc(b1-2)Man(a1-6)]Man(b1-4)GlcNAc(b1-4)GlcNAc
# In short: as §1
# Gal(b1-3)GalNAc(b1-3)Gal = target: Gal(b1-3)GalNAc(b1-3)Gal
# In short: as §1
# [11] = target: Gal(b1-3)GlcNAc(a1-6)Gal(b1-4)GlcNAc
# In short: as §1
# [12] = target: Gal(b1-3)GlcNAc(b1-2)Man(a1-3)[Gal(b1-3)GlcNAc(b1-2)Man(a1-6)]Man(b1-4)GlcNAc(b1-4)[Fuc(a1-6)]GlcNAc
# In short: as §1
# [13] = target: Gal(b1-3)GlcNAc(b1-2)[Gal(b1-3)GlcNAc(b1-6)]Man(a1-6)[Gal(b1-3)GlcNAc(b1-2)Man(a1-3)]Man(b1-4)GlcNAc(b1-4)GlcNAc
# In short: as §1
# [14] = target: Gal(b1-3)GlcNAc(b1-3)Gal(b1-4)Glc
# In short: as §1
# [15] = target: Gal(b1-3)GlcNAc(b1-3)Gal(b1-4)GlcNAc(b1-2)[Gal(b1-3)GlcNAc(b1-3)Gal(b1-4)GlcNAc(b1-6)]Man(a1-6)[Gal(b1-3)GlcNAc(b1-3)Gal(b1-4)GlcNAc(b1-2)Man(a1-3)]Man(b1-4)GlcNAc(b1-4)[Fuc(a1-6)]GlcNAc
# In short: as §1
# [16] = target: Gal(b1-3)GlcNAc(b1-3)Gal(b1-4)GlcNAc(b1-3)Gal(b1-4)GlcNAc(b1-2)[Gal(b1-3)GlcNAc(b1-3)Gal(b1-4)GlcNAc(b1-3)Gal(b1-4)GlcNAc(b1-6)]Man(a1-6)[Gal(b1-3)GlcNAc(b1-3)Gal(b1-4)GlcNAc(b1-3)Gal(b1-4)GlcNAc(b1-2)Man(a1-3)]Man(b1-4)GlcNAc(b1-4)[Fuc(a1-6)]GlcNAc
# In short: as §1
# [17] = target: Gal(b1-3)[Fuc(a1-4)]GlcNAc(b1-6)GalNAc
# In short: as §1
# [18] = target: Gal(b1-4)GalNAc(a1-3)[Fuc(a1-2)]Gal(b1-4)GlcNAc
# In short: as §1
# Gal(b1-4)Glc = target: Gal(b1-4)Glc
# In short: as §1
# [19] = target: Gal(b1-4)GlcNAc(b1-3)Gal(b1-3)GalNAc
# In short: as §1
# [20] = target: Gal(b1-4)GlcNAc(b1-3)Gal(b1-4)GlcNAc(b1-3)Gal(b1-4)GlcNAc(b1-3)Gal(b1-4)GlcNAc(b1-3)Gal(b1-4)GlcNAc(b1-2)Man(a1-3)[Gal(b1-4)GlcNAc(b1-3)Gal(b1-4)GlcNAc(b1-3)Gal(b1-4)GlcNAc(b1-3)Gal(b1-4)GlcNAc(b1-3)Gal(b1-4)GlcNAc(b1-2)Man(a1-6)]Man(b1-4)GlcNAc(b1-4)GlcNAc
# In short: as §1
# [21] = target: Gal(b1-4)GlcNAc(b1-3)Gal(b1-4)GlcNAc(b1-3)Gal(b1-4)GlcNAc(b1-3)Gal(b1-4)GlcNAc(b1-3)Gal(b1-4)GlcNAc(b1-2)[Gal(b1-4)GlcNAc(b1-3)Gal(b1-4)GlcNAc(b1-3)Gal(b1-4)GlcNAc(b1-3)Gal(b1-4)GlcNAc(b1-3)Gal(b1-4)GlcNAc(b1-6)]Man(a1-6)[Gal(b1-4)GlcNAc(b1-3)Gal(b1-4)GlcNAc(b1-3)Gal(b1-4)GlcNAc(b1-3)Gal(b1-4)GlcNAc(b1-3)Gal(b1-4)GlcNAc(b1-2)Man(a1-3)]Man(b1-4)GlcNAc(b1-4)[Fuc(a1-6)]GlcNAc
# In short: as §1
# Gal3S(b1-4)Glc = target: Gal3S(b1-4)Glc
# In short: as §1
# Gal6S(b1-3)GlcNAc = target: Gal6S(b1-3)GlcNAc
# In short: as §1
# [22] = target: GalNAc(a1-3)GalNAc(b1-3)Gal(a1-4)Gal(b1-4)Glc
# In short: as §1
binder,measurement,setting,value
B1,glycan array binding signal (z-score),[1],-0.342
same,glycan array binding signal (z-score),[2],-0.052
same,glycan array binding signal (z-score),[3],0.133
same,glycan array binding signal (z-score),[4],-0.355
same,glycan array binding signal (z-score),Fuc(a1-2)Gal6S(b1-4)Glc,-0.056
same,glycan array binding signal (z-score),[5],-0.256
same,glycan array binding signal (z-score),[6],-0.248
same,glycan array binding signal (z-score),[7],-0.394
same,glycan array binding signal (z-score),[8],0.141
same,glycan array binding signal (z-score),[9],19.2
same,glycan array binding signal (z-score),Fuc(a1-4)GlcNAc,1.73
same,glycan array binding signal (z-score),[10],1.67
same,glycan array binding signal (z-score),Gal(b1-3)GalNAc(b1-3)Gal,-0.089
same,glycan array binding signal (z-score),[11],-0.163
same,glycan array binding signal (z-score),[12],0.621
same,glycan array binding signal (z-score),[13],0.171
same,glycan array binding signal (z-score),[14],-0.264
same,glycan array binding signal (z-score),[15],1.82
same,glycan array binding signal (z-score),[16],0.259
same,glycan array binding signal (z-score),[17],2.73
same,glycan array binding signal (z-score),[18],-0.051
same,glycan array binding signal (z-score),Gal(b1-4)Glc,-0.288
same,glycan array binding signal (z-score),[19],-0.264
same,glycan array binding signal (z-score),[20],0.072
same,glycan array binding signal (z-score),[21],0.919
same,glycan array binding signal (z-score),Gal3S(b1-4)Glc,-0.263
same,glycan array binding signal (z-score),Gal6S(b1-3)GlcNAc,0.772
same,glycan array binding signal (z-score),[22],-0.169
